According to PubChem BioAssay:
Activity calls are given as the source filed them. Unless noted, no rule for the calls is given here.

Tests used:
[1] = compounds binding Alexa647 anti-His antibody – biochemical, small-molecule microarray, 635 nm fluorescence, artefact control for SMM control protein annotation, primary screen (AID 1128); conditions: higher = more signal;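 also: score merges feature fluorescence with signal-to-noise for each printed compound spot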
[2] = system: Human papillomavirus type 1a E7 protein (residues 1-88); assay: HPV1a E7 small-molecule binders, primary screen, biochemical, small-molecule microarray, residues 1-88, 635 nm (AID 1129); conditions: small-molecule microarray binding, fluorescence 635 nm; higher = more signal
[3] = biological target: Focal adhesion kinase 1 (Homo sapiens) (UniProt Q05397); assay: PTK2 protein binding on printed compound slides – biochemical, small-molecule microarray, 635/667 nm fluorescence, BSA, DTT, primary screen (AID 1130); conditions: 635 nm fluorescence, higher = more signal;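 also: composite of spot emission at 667 nm and signal to noise over triplicate slides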
Sequence of Focal adhesion kinase 1 (Homo sapiens) (Q05397 whole entry, looked up): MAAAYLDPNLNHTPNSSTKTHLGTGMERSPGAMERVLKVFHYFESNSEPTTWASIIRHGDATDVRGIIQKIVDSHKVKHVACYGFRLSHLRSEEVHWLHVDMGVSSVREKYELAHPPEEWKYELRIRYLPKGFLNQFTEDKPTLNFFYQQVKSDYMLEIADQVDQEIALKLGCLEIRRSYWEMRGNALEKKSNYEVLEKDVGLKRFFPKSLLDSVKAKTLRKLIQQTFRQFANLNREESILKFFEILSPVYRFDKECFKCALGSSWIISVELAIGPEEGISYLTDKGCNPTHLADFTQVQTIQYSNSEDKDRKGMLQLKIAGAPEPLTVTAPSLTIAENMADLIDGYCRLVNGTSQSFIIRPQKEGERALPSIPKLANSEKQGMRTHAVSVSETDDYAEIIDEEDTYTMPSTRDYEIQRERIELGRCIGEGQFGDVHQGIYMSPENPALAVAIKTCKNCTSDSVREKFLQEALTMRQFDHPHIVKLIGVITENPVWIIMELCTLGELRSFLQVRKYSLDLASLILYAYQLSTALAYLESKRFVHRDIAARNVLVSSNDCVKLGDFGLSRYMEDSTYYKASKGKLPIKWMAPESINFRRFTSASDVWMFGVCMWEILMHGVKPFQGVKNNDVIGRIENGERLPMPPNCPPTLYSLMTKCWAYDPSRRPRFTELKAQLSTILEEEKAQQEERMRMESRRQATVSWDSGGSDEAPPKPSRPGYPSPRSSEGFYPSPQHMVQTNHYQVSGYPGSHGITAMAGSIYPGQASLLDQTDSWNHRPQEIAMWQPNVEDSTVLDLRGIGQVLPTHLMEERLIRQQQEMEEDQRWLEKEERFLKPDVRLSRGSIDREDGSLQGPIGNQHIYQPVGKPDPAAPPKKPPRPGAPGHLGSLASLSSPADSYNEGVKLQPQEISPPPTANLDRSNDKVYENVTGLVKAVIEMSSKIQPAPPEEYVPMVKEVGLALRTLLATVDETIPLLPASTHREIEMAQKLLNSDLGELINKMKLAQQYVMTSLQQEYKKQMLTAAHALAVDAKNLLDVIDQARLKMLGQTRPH

[4] = system: Fibrinogen (Alexa647-labelled); assay: Alexa647-fibrinogen binding to printed small molecules – biochemical, small-molecule microarray, 635/667 nm fluorescence, artefact control for SMM control-protein annotation, profiling panel (AID 1131); conditions: fibrinogen-A647 binding fluorescence, higher = more signal;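 also: z-score merges 667 nm fluorescence with per-spot signal-to-noise over triplicate slides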
[5] = biological target: Follistatin (Homo sapiens) (UniProt P19883); assay: FST protein binding to printed compounds – biochemical, small-molecule microarray, 635/667 nm fluorescence, primary screen (AID 1132); conditions: 635 nm fluorescence, higher = more signal
Sequence of Follistatin (Homo sapiens) (P19883 whole entry, looked up): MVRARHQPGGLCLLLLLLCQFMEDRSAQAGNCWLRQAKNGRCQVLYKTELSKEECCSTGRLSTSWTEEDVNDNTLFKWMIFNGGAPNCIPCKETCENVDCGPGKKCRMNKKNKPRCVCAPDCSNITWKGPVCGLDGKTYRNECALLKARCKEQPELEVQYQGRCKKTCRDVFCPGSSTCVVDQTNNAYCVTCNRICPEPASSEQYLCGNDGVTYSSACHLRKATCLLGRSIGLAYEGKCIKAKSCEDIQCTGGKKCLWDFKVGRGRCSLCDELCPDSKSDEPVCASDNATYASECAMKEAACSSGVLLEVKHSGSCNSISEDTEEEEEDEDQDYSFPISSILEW

[6] = biological target: Fibroblast growth factor 2 (Homo sapiens) (UniProt P09038); assay: basic fibroblast growth factor binding to printed compounds – biochemical, small-molecule microarray, 635/667 nm fluorescence, primary screen (AID 1133); conditions: FGF2, fluorescence 635/667, higher = more signal
Sequence of Fibroblast growth factor 2 (Homo sapiens) (P09038 whole entry, looked up): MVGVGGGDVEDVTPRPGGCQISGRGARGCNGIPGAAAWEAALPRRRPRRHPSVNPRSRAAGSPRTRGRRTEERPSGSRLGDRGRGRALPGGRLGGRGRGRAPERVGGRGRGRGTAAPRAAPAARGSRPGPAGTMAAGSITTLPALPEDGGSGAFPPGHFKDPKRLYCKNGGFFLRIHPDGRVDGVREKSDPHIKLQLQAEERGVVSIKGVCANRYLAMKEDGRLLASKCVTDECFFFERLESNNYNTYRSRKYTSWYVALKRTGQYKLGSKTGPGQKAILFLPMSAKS

[7] = JC-1 mitochondrial potential readout, lung cancer cells – cell-based, A549, JC-1 fluorescence, basal, 24 h, 100 nL, profiling panel (AID 1138); conditions: higher = more signal;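 also: A549 lung adenocarcinoma cells under basal conditions with no added stimulus; test concentration not given here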
Lefty1 = Lefty1 protein binding to printed compounds – biochemical, small-molecule microarray, 635/667 nm fluorescence, primary screen (AID 1139); conditions: fluorescence 635/667, higher = more signal
[8] = system: wheat germ agglutinin (Triticum aestivum), Alexa647-labelled; assay: Alexa647-WGA lectin binding to printed small molecules – biochemical, small-molecule microarray, 635/667 nm fluorescence, artefact control for SMM control-protein annotation, profiling panel (AID 1140); conditions: WGA-A647 binding, 635 nm fluorescence, higher = more signal;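 also: score merges 667 nm feature emission with signal to noise over triplicate slides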
[9] = biological target: Luciferin 4-monooxygenase (Photinus pyralis) (UniProt P08659); assay: inhibition of purified Photinus pyralis luciferase – biochemical, luminescence, purified enzyme, 2006 set, primary screen (AID 1141); conditions: purified firefly luciferase, SteadyGlo luminescence, 30 min; higher = more signal, called active from +8 up or from −8 down;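 also: cell-free assay with purified firefly luciferase at 100 ng per well in PBS; test concentration not given here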
Sequence of Luciferin 4-monooxygenase (Photinus pyralis) (P08659 whole entry, looked up): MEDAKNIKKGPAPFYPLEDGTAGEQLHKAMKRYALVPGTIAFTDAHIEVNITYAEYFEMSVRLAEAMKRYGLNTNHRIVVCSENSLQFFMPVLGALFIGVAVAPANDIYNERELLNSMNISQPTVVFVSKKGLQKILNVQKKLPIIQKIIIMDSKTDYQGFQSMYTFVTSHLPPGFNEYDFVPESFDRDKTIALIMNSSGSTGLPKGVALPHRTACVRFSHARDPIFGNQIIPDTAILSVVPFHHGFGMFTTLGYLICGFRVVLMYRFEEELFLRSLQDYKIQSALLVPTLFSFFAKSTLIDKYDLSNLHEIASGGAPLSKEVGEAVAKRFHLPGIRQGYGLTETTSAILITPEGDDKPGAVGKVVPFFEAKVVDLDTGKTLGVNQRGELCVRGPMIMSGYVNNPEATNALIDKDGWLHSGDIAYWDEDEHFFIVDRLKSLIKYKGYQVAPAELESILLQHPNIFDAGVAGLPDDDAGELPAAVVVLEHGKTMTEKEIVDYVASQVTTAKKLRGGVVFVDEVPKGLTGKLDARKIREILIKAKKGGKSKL

[10] = system: Wnt5a (protein binding on small-molecule microarray); assay: small molecules binding Wnt5a protein – biophysical, small-molecule microarray, 635/667 nm fluorescence, primary screen (AID 1142); conditions: 635 nm fluorescence, higher = more signal;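 also: fluorescence read at 667 nm with signal to noise per printed feature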
[11] = ATP-based viability of Huh7 replicon cells – cell-based, CellTiter-Glo luminescence, basal, 48 h, cytotoxicity control for HCV replication inhibitor project, primary screen (AID 1143); conditions: higher = more signal, called active from +8 up or from −8 down;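 also: Huh7 hepatoma cells carrying a hepatitis C replication reporter with no stimulus; test concentration not given here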
[12] = Pseudomonas biofilm growth suppression – PAO1 strain, BacTiter-Glo luminescence, LB-PBS, primary screen (AID 1144); conditions: P. aeruginosa PAO1 biofilm, 12 h, higher = more signal
[13] = basal CRE-LacZ reporter activity in PC12 – cell-based, unstimulated, primary screen (AID 1145); conditions: no forskolin, luminescence, 4.5 h, higher = more signal, called active from +8 up or from −8 down
[14] = forskolin-driven CRE-LacZ activity in PC12 – cell-based, CRE-LacZ reporter, forskolin-stimulated, primary screen (AID 1146); conditions: luminescence, 4.5 h, higher = more signal, called active from +8 up or from −8 down;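 also: PC12 cells with 6xCRE LacZ reporter stimulated by forskolin 10 µM; beta-galactosidase reporter signal reflecting CREB driven transcription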
[15] = biological target: Streptavidin (Streptomyces avidinii) (UniProt P22629); assay: compounds binding control protein streptavidin – biophysical, small-molecule microarray, 635/667 nm fluorescence, artefact control for SMM compound annotation, primary screen (AID 1147); conditions: higher = more signal;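 also: signal reflects streptavidin binding to arrayed compounds as a control protein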
Sequence of Streptavidin (Streptomyces avidinii) (P22629 whole entry, looked up): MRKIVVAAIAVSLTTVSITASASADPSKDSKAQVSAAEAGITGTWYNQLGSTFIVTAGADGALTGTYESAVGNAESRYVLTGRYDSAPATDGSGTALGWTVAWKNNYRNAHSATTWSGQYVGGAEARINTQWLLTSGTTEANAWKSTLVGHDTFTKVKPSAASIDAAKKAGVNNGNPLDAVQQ

[16] = probe aInhba binding on compound microarray – biochemical, small-molecule microarray, 635/667 nm fluorescence, primary screen (AID 1148); conditions: higher = more signal;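 also: score merges 667nm spot fluorescence with signal-to-noise for antibody binding to printed compounds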
Torsin-1A (Homo sapiens) [17] = biological target: Torsin-1A (Homo sapiens) (UniProt O14656); assay: TOR1A wild-type binding on microarray – cell lysate, small-molecule microarray, lysate, 635/667 nm, primary screen (AID 1149); conditions: COS7 hTOR1A-WT lysate, 635 nm fluorescence, higher = more signal
Sequence of Torsin-1A (Homo sapiens) (O14656 whole entry, looked up): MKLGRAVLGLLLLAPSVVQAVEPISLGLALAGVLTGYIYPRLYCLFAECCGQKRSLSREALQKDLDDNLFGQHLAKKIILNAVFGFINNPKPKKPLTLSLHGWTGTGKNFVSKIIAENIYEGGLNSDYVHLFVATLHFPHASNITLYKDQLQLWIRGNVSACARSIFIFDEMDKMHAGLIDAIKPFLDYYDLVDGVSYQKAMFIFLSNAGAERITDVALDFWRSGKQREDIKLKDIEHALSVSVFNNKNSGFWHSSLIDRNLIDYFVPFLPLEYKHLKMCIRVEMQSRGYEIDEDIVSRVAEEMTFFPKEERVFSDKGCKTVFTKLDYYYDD

Torsin-1A (Homo sapiens) [18] = biological target: Torsin-1A (Homo sapiens) (UniProt O14656); assay: torsin A mutant lysate binding on microarrays – cell lysate, small-molecule microarray, COS7 lysate, 635/667 nm fluorescence, primary screen (AID 1150); conditions: COS7 hTOR1A mutant lysate, 635 nm fluorescence, higher = more signal;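 also: score pools 667 nm emission and signal to noise measuring lysate protein binding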
[19] = system: Sonic hedgehog protein (Shh); assay: Sonic hedgehog microarray binding compounds – biochemical, small-molecule microarray, 635/667 nm fluorescence, primary screen (AID 1151); conditions: 635 nm fluorescence, higher = more signal;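 also: Shh protein binding to compounds spotted on small-molecule microarray slides; score combines spot fluorescence intensity with signal-to-noise across triplicate slides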

Structure (SMILES)	composite z-score [1]	composite z-score [2]	composite z-score [3]	composite z-score [4]	composite z-score [5]	composite z-score [6]	z-score [7]	composite z-score (Lefty1)	composite z-score [8]	z-score [9]	composite z-score [10]	z-score [11]	z-score [12]	z-score [13]	z-score [14]	composite z-score [15]	composite z-score [16]	composite z-score (Torsin-1A (Homo sapiens) [17])	composite z-score (Torsin-1A (Homo sapiens) [18])	composite z-score [19]
[N-]=[N+]=NCc1ccccc1[C@@H]1OC(c2ccc(OCCCO)cc2)=N[C@]1(CCS(=O)(=O)c1ccccc1)C(=O)NCCN1CCOCC1	1.68	1.29	0.261	1.03	1.43	0.913	0.721	0.684	1.31	-2.52 (inactive)	0.808	-0.31 (inactive)	-0.174 (inactive)	1.24 (inactive)	-1.16 (inactive)	0.81	0.285	2.1	1.9	0.615
COc1ccc([Si](C)(C)[C@H]2[C@H](CCn3cc([C@H](O)c4ccccc4)nn3)O[C@@]3(C(=O)N(Cc4cccc(N5CCOC5=O)c4)c4ccccc43)[C@@H]2C)cc1	0.0694	0.679	0.0871	0.401	1.28	0.669	0.711	0.892	0.22	0.387 (inactive)	0.488	-1.78 (inactive)	-0.394 (inactive)	-0.36 (inactive)	1.32 (inactive)	0.283	-0.362	0.132	0.199	1.5
COc1cc2c(cc1O)C(C1CC1)N(Cc1cc3c(cc1Br)OCO3)CC2 (stereo not given)	-1.4	-0.603	-0.629	-0.736	-0.774	-0.746	-0.721	-1.01	-0.503	-0.0849 (inactive)	-0.481	-5.73 (inactive)	-0.109 (inactive)	0.245 (inactive)	4.34 (inactive)	-0.735	-0.179	-0.151	-0.416	-1.09
O=C1OCCC/C=C\[C@H]2OC34C=CCN(c5ccc6ccccc6c5)C(=O)[C@H]3N(CCCCCCO)C(=O)[C@@H]4C12 (stereo not given in full)	1.79	0.124	-0.29	-1.74	-0.179	-0.943	1.74	-0.159	-0.0279	-1.47 (inactive)	-0.694	0.117 (inactive)	-1.7 (inactive)	0.61 (inactive)	-0.677 (inactive)	-1.1	-0.128	-1.12	-1.2	-0.0305
COC(=O)[C@@]1(Cc2ccc(F)cc2)[C@H]2c3cc(C(=O)N(C)C)n(Cc4ccc(S(C)(=O)=O)cc4)c3C[C@H]2CN1C(=O)c1ccccc1	0.904	0.941	1.16	1.01	0.158	0.0722	0.521	-0.224	0.766	0.202 (inactive)	0.0577	-0.845 (inactive)	-0.65 (inactive)	0.766 (inactive)	-0.428 (inactive)	1.02	0.266	0.33	0.0685	-0.447
O=C1c2ccccc2[C@@]2(Cc3ccccc3N(CCN3CCOCC3)C2=O)[C@H](c2ccc(CO)cc2)N1Cc1ccccc1	-0.784	-0.689	0.352	-0.523	0.0312	-0.253	0.202	-0.0729	-0.304	1.01 (inactive)	-0.465	-1.24 (inactive)	-1.33 (inactive)	0.208 (inactive)	-0.297 (inactive)	-0.383	-0.231	0.437	0.456	-0.613
O=C1c2ccccc2[C@@]2(Cc3ccccc3N(CC(F)(F)F)C2=O)[C@H](c2ccc(CO)cc2)N1Cc1ccccc1Cl	0.181	-0.265	-0.121	-0.134	1.12	0.652	-0.000595	0.667	-0.518	-0.496 (inactive)	0.125	0.289 (inactive)	-0.165 (inactive)	-0.141 (inactive)	-1.11 (inactive)	0.0272	-0.0256	0.0329	0.293	1.42
CCCN1C(=O)[C@]2(CCS(=O)(=O)c3ccccc3)N=C(c3ccc(OCCCO)cc3)O[C@@H]2c2ccccc21	1.02	1.21	0.554	0.967	0.958	0.408	0.535	0.576	0.737	0.54 (inactive)	0.419	-4.93 (inactive)	-1.32 (inactive)	-0.254 (inactive)	-1.53 (inactive)	1.24	0.0475	1.33	1.24	1.13
COCCOC(=O)N1C(=O)[C@@]2(c3cc(C#CC4=CCCCC4)ccc31)[C@H](C(=O)N1CCc3cc(OC)c(OC)cc3C1)[C@H]1C(=O)O[C@H](c3ccccc3)[C@H](c3ccccc3)N1[C@@H]2c1ccc(OCCO)cc1	1.2	1.14	0.756	0.868	1.15	1.16	-1.21	1.1	0.118	-1.09 (inactive)	0.538	-0.571 (inactive)	-0.259 (inactive)	-0.475 (inactive)	-0.381 (inactive)	0.665	0.0649	0.304	0.295	1.38
